Screen size: about 11,000 compounds; about 310 (2.8%) were called active. No stated cut-off is given here; in the data, active means activity change below about -85%; inactive means the rest. This excerpt belongs to a sample that is enriched for actives.

In this assay the test system is intestinal alkaline phosphatase [Mus musculus]. Put plainly: activators of mouse IAP, confirmation, biochemical, luminescence, single concentration (AID 434970). Particulars: purified mouse IAP, CDP-Star luminescence, 30 min, at 10 µM; activation factor: measured here: IAP activation factor, stronger effect = higher value; activity change, negative = activation: stronger effect = lower value.
With `O=C1OCCN1C(=O)[C@H]1[C@H](c2ccccc2)C(c2cccc(Cl)c2)=NN1c1ccccc1`, the activation factor turned out to be 1.01 and the activity change, negative = activation is -1.05% (inactive).

Consider `CCc1ccccc1NC1=NCC(=O)N1Cc1ccccc1`, for which the activation factor was 1 and the activity change, negative = activation is -0.1% (inactive).

Turning to `Cc1cc(NC(=O)Nc2cccc(Cl)c2)n(-c2ccccc2)n1`, the activation factor is 1.97 and the activity change, negative = activation was -97.1% (active).

For the compound `O=C(NN1C(=O)CSC1=S)C(=O)NN1C(=O)CSC1=S`, the activation factor is 0.0825 and the activity change, negative = activation was 91.8% (inactive).

As to `O=C(OCn1nnc2ccccc2c1=O)C1CCN(S(=O)(=O)c2cccs2)CC1`, the activation factor was 0.919 and the activity change, negative = activation was 8.05% (inactive).

For the compound `CSc1ccc(-c2nc(CSCC(=O)NCCCN3CCOCC3)c(C)o2)cc1`, the activation factor is 0.847 and the activity change, negative = activation was 15.3% (inactive).

As to `O=C(NCc1ccc(Cl)cc1Cl)C1CCN(S(=O)(=O)c2ccc3c(c2)OCCCO3)CC1`, the activation factor was determined as 1.48 and the activity change, negative = activation was -48.2% (inactive).

On to `O=C(NCC1CCN(Cc2cccc(Cl)c2)CC1)Nc1ccc(Cl)cc1`, for which the activation factor stood at 1.9 and the activity change, negative = activation was -89.5% (inactive).

Take `O=C(Nc1ccc2ccccc2c1)c1cn(-c2ccccc2)nc1-c1cccs1`: the activation factor came to 1.61 and the activity change, negative = activation was -60.9% (inactive).

On to `O=C(Nc1ccc(Cl)cc1)Nc1ccc(Cl)c(Cl)c1`, for which the activation factor was found to be 2.27 and the activity change, negative = activation was -127% (active).

With `Cc1cc(C)n2cc(CSc3nnnn3-c3ccccc3)nc2n1`, the activation factor came to 0.946 and the activity change, negative = activation was 5.45% (inactive).

As to `Cc1ccc(NCc2nnc(SCC(=O)N3CCCc4ccccc43)o2)c(C)c1`, the activation factor came out at 1.02 and the activity change, negative = activation was -2.3% (inactive).

`CC(Oc1ccc(Br)cc1)C(=O)N1CCc2ccccc21` (stereo unspecified): the activation factor is 1.16 and the activity change, negative = activation was -16.1% (inactive).

`COc1ccc(Cl)cc1NC(=O)CCc1ccccc1`: the activation factor is 0.97 and the activity change, negative = activation was 3% (inactive).

On to `O=C(Nc1cccc(S(=O)(=O)N2CCCCC2)c1)Nc1ccc(Cl)cc1Cl`, for which the activation factor worked out at 4.41 and the activity change, negative = activation is -341% (active).

Consider `Cc1ccc(CC(NC(=O)C2CCCCC2)C(=O)O)cc1` (stereo unspecified), for which the activation factor is 1.07 and the activity change, negative = activation was -6.55% (inactive).

Consider `CC(=O)c1ccc2c(c1)N(C)c1ccccc1S2`, for which the activation factor is 0.875 and the activity change, negative = activation was 12.5% (inactive).

For the compound `CCc1cc(Cn2nc(-c3ccccc3)cc2C(=O)NCc2ccccc2OC)on1`, the activation factor is 1.99 and the activity change, negative = activation was -99.1% (active).

Regarding `CCc1cc(Cn2nc(-c3ccccc3)cc2C(=O)NCc2cccc(Br)c2)on1`, the activation factor worked out at 2.8 and the activity change, negative = activation is -180% (active).

For `NC1=NC2(CCCCC2)N(c2ccc(F)cc2)C(N)=N1`, the activation factor amounted to 0.95 and the activity change, negative = activation was 4.95% (inactive).

On to `Cc1c(Cl)cccc1NC(=S)NCc1ccccc1`, for which the activation factor amounted to 1.04 and the activity change, negative = activation was -4% (inactive).

For the compound `O=S(=O)(NCc1cccs1)c1cccc(S(=O)(=O)N2CCCCC2)c1`, the activation factor worked out at 0.903 and the activity change, negative = activation is 9.65% (inactive).

For the compound `Cc1cc2oc(=O)cc(-c3ccccc3)c2c(C)c1-c1ccc(N(C)C)cc1`, the activation factor was determined as 0.885 and the activity change, negative = activation is 11.4% (inactive).

For the compound `O=C(Nc1cccc(Cl)c1)N1CCCC1`, the activation factor came out at 1.09 and the activity change, negative = activation is -8.6% (inactive).

Consider `Cc1ccc(NC(=S)NC2CCSc3ccccc32)cc1` (stereo unspecified), for which the activation factor amounted to 1.37 and the activity change, negative = activation was -36.6% (inactive).

Consider `O=C(NCCc1ccc(Cl)cc1)Nc1cccc(Cl)c1`, for which the activation factor was 1.92 and the activity change, negative = activation was -92.5% (inactive).

With `C[C@H](CO)N1C[C@H](C)[C@H](CN(C)S(=O)(=O)c2ccccc2)Oc2ccc(NC(=O)NC3CCCCC3)cc2CC1=O`, the activation factor was 1.71 and the activity change, negative = activation is -71.4% (inactive).

As to `COC(=O)CC1C(=O)NCCN1C(=O)Nc1ccccc1` (stereo unspecified), the activation factor was 0.938 and the activity change, negative = activation was 6.25% (inactive).

For `CCn1cc(CN2CCC(C(=O)Nc3cccc(-c4cccc(F)c4)c3)CC2)cn1`, the activation factor came to 2.66 and the activity change, negative = activation is -166% (active).

Take `COc1cccc(C(=O)NC2CC3CCCC(C2)N3CC(=O)Nc2ccc(N(C)C)cc2)c1` (stereo unspecified): the activation factor is 0.99 and the activity change, negative = activation is 1% (inactive).

Regarding `CCOC(=O)C1=CN(Cc2ccco2)S(=O)(=O)N(CC)C1c1cccc(OC)c1` (stereo unspecified), the activation factor stood at 1.02 and the activity change, negative = activation is -1.7% (inactive).

In the case of `O=C(Nc1ccc(F)cc1)Nc1ccccc1N1CCCCC1`, the activation factor came out at 1.58 and the activity change, negative = activation was -57.8% (inactive).

As to `COc1ccc(N2C(=O)CCC(C(=O)NCc3cccnc3)C2c2ccc(OC)c(OC)c2)cc1` (stereo unspecified), the activation factor is 0.977 and the activity change, negative = activation is 2.3% (inactive).

With `O=C(NCCc1ccccc1)c1nc2nc(-c3cccs3)cc(C(F)(F)F)n2n1`, the activation factor was 0.956 and the activity change, negative = activation was 4.4% (inactive).

Take `S=C(NCc1ccccc1)Nc1ccc(Oc2ccccc2)cc1`: the activation factor was determined as 1.49 and the activity change, negative = activation is -49% (inactive).

With `Brc1ccc(-c2cnc(-c3cccs3)o2)cc1`, the activation factor turned out to be 0.944 and the activity change, negative = activation was 5.65% (inactive).

On to `CN(Cc1ccccc1)C(=O)Cn1cccc1C(=O)c1ccccc1`, for which the activation factor worked out at 1.13 and the activity change, negative = activation is -13.4% (inactive).

With `COc1cc(NC(=O)NC2Cc3ccccc3C2)cc(OC)c1`, the activation factor was 2.69 and the activity change, negative = activation is -169% (active).

As to `COc1cc(/C=C(\C#N)c2nc3ccc(C)cc3[nH]2)c([N+](=O)[O-])cc1OC`, the activation factor turned out to be 0.806 and the activity change, negative = activation was 19.4% (inactive).

`O=C(CN1CCN(S(=O)(=O)c2ccc(Cl)cc2)CC1)NC(=O)NC1CCCCC1`: the activation factor came to 0.929 and the activity change, negative = activation is 7.05% (inactive).

For `CCN(CC)S(=O)(=O)c1ccc(NC(=O)Nc2cccc(C(F)(F)F)c2)cc1`, the activation factor was 2.03 and the activity change, negative = activation was -103% (active).

As for `CC1CN(c2nc3c(c(=O)n(Cc4ccc(Cl)c(Cl)c4)c(=O)n3C)n2C)CC(C)O1` (stereo unspecified), the activation factor came to 1.01 and the activity change, negative = activation is -0.8% (inactive).

For the compound `O=C(c1ccc(Cn2c(=O)[nH]c3ccccc3c2=O)cc1)N1CCN(c2ccc(F)cc2)CC1`, the activation factor amounted to 1 and the activity change, negative = activation was 0.05% (inactive).

As for `Cc1onc(-c2ccccc2)c1C(=O)Nc1nc2c(s1)C(=O)CC(C)(C)C2`, the activation factor stood at 0.877 and the activity change, negative = activation is 12.2% (inactive).

`COc1ccc(OC)c(NC2=NC3(CCCC3)N=C(N)N2)c1`: the activation factor worked out at 1.22 and the activity change, negative = activation is -21.9% (inactive).

Take `S=C(NCc1ccc(Cl)cc1Cl)NC1CCCCC1`: the activation factor amounted to 1.93 and the activity change, negative = activation was -93% (active).

`COc1ccc(C2CC(c3ccccc3Cl)=NN2c2ccc(S(N)(=O)=O)cc2)cc1` (stereo unspecified): the activation factor is 2.18 and the activity change, negative = activation is -118% (active).

In the case of `COC(=O)c1c(NC(=O)c2ccccc2)sc(Cc2ccccc2)c1C`, the activation factor was 1 and the activity change, negative = activation is -0.05% (inactive).

Values taken from PubChem BioAssay AID434970 (Sanford-Burnham Center for Chemical Genomics, 2010).
